Results on 38 compounds are retold here after PubChem BioAssay (EPA / NIEHS).

Activity calls are given as the source filed them. How the source made its calls: active means hit-call score of the fitted dose curve at least 0.9, where 1 is the maximum; inactive means score below 0.9.

The first test is described as follows: ATG_ERE_CIS: Attagene CIS-FACTORIAL HepG2 Assay for Estrogen Response Element (ERE) (AID 2282940). The settings on record: HepG2 ERE cis-reporter, Attagene RNA transcript; actives raise or lower the signal. In short, it runs like this:
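After a 24 h chemical treatment, RNA from reporter-transfected HepG2 cells is reverse-transcribed, PCR-amplified and fluorescently labelled. Fragments separated by capillary electrophoresis give reporter signal; DMSO serves as negative control.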
Regarding `CCC(Cc1c(I)cc(I)c(N)c1I)C(=O)O` (stereo unspecified), the AC50 was 4.54 µM (active).
As to `C=C(C)CCCC`, the compound was classed as inactive.
Regarding `OCC(F)(F)C(F)(F)C(F)(F)C(F)(F)C(F)(F)C(F)(F)CO`, the AC50 was 0.0909 µM (active).
Still for that read-out and setting: for `C[C@]12CC[C@H]3C(=CCc4cc(O)ccc43)[C@@H]1CCC2=O` the value was 0.0626 µM (active).
On to `Oc1ccc(C2(c3ccc(O)c(C4CCCCC4)c3)CCCCC2)cc1C1CCCCC1`, for which the result was inactive.
Same read-out and setting: for `O=C(O)CCC(F)(F)C(F)(F)C(F)(F)C(F)(F)C(F)(F)C(F)(F)C(F)(F)F` the value was “inactive”.
The same measure, in the same setting: the same measure for `NCC(F)(F)C(F)(F)C(F)(F)C(F)(F)C(F)(F)C(F)(F)F`: “inactive”; for `CC(C)C(=O)OCc1ccccc1`: “inactive”.
In the case of `CO[Si](C)(CCC(F)(F)C(F)(F)C(F)(F)C(F)(F)C(F)(F)C(F)(F)F)OC`, the compound was classed as inactive.
Same read-out and setting: the same measure for `CCCCCCCCCc1ccc(OCCO)cc1`: “inactive”; for `FC(F)(F)C(F)(F)C(F)(F)C(F)(F)C(F)(F)C(F)(F)C(F)(F)CCI`: “inactive”; for `C[Si](C)O[Si](C)C`: “inactive”.
Same read-out and setting: the same measure for `Cc1cnccn1`: “inactive”.
Still for that read-out and setting: the same measure for `NCC(F)(F)C(F)(F)C(F)(F)C(F)(F)C(F)(F)C(F)(F)C(F)(F)C(F)(F)F`: “inactive”; for `OCC(F)(F)C(F)(F)C(F)(F)CO`: “inactive”.
In the case of `CN(C)C(C)(C)CO`, the outcome was inactive.
For `Nc1cc([N+](=O)[O-])cc(Cl)c1O`, the compound was called inactive.
Same read-out and setting: for `CCCCCCCCCCCCC[N+](C)(C)Cc1ccccc1` the value was “inactive”; for `OCCCc1cccnc1`, “inactive”.
With `O=C(Cl)C(F)(F)C(F)(F)C(F)(F)C(F)(F)C(F)(F)C(F)(F)C(F)(F)F`, the AC50 is 47.5 µM (active).
On to `Cc1cc(C)c(O)c(C(C)(C)C)c1`, for which the compound was called inactive.
For the compound `CCC(=O)OC(C)c1ccccc1` (stereo unspecified), the result was inactive.
With `COc1ccccc1C=O`, the outcome was inactive.
On to `O=c1cccc[nH]1`, for which the call was inactive.
For `CCCCCCCCCCCC(=O)Cl`, the compound was called inactive.
Same read-out and setting: the same measure for `CCN=C1C=CC(=C(c2ccc(N(CC)CC)cc2)c2ccc(N(CC)CC)cc2)c2ccccc21`: “inactive”; for `NC(=O)C(F)(F)C(F)(F)C(F)(F)F`: “inactive”.
Turning to `CC(C)CC=C(C=O)c1ccccc1`, the AC50 was 35.2 µM (active).
Regarding `OCC(F)(F)C(F)(F)C(F)(F)C(F)(F)C(F)(F)C(F)(F)C(F)(F)C(F)(F)CO`, the AC50 is 0.163 µM (active).
For the compound `F[Si-2](F)(F)(F)(F)F`, the compound was classed as inactive.
On the same count and under the same terms, the same measure for `NC(=O)C(F)(F)C(F)(F)C(F)(F)C(F)F`: “inactive”.
The same measure, in the same setting: the same measure for `O=C(O)C(F)(F)OC(F)(F)C(F)(F)OC(F)(F)C(F)(F)OC(F)(F)F`: “inactive”.
For `CCCCC(CC)COC(=O)c1ccc(N(C)C)cc1` (stereo unspecified), the AC50 was 9.36 µM (active).
For `CCCCCCCCCCCCCC[P+](CCCC)(CCCC)CCCC`, the compound was called inactive.
As to `C=CCOC(=O)CC(C)C`, the compound was called inactive.
Still for that read-out and setting: the same measure for `O=C=Nc1cccc2c(N=C=O)cccc12`: “inactive”; for `CC(O)C#CC(C)O` (stereo unspecified): “inactive”.
For `CCOCN(C(=O)CS(=O)(=O)O)c1c(C)cccc1CC`, the outcome was inactive.

The nature of the next test: ATG_Ets_CIS: Attagene CIS-FACTORIAL HepG2 Assay for human Erythroblast Transformation Specific (ETS) (AID 2282941). The settings on record: HepG2 ETS cis-reporter transcription, actives raise or lower the signal. Summed up: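 Cis-regulated reporter mRNA induction in HepG2 (transient transfection), 24 h exposure, RT-PCR plus capillary electrophoresis detection; DMSO serves as negative control and baseline.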
For the compound `CCC(Cc1c(I)cc(I)c(N)c1I)C(=O)O` (stereo unspecified), the compound was called inactive.
Same read-out and setting: for `C=C(C)CCCC` the value was “inactive”; for `OCC(F)(F)C(F)(F)C(F)(F)C(F)(F)C(F)(F)C(F)(F)CO`, “inactive”.
`C[C@]12CC[C@H]3C(=CCc4cc(O)ccc43)[C@@H]1CCC2=O`: the call was inactive.
Take `Oc1ccc(C2(c3ccc(O)c(C4CCCCC4)c3)CCCCC2)cc1C1CCCCC1`: the AC50 was 16.5 µM (active).
As to `O=C(O)CCC(F)(F)C(F)(F)C(F)(F)C(F)(F)C(F)(F)C(F)(F)C(F)(F)F`, the outcome was inactive.
The same measure, in the same setting: the same measure for `NCC(F)(F)C(F)(F)C(F)(F)C(F)(F)C(F)(F)C(F)(F)F`: “inactive”; for `CC(C)C(=O)OCc1ccccc1`: “inactive”.
Same read-out and setting: the same measure for `CO[Si](C)(CCC(F)(F)C(F)(F)C(F)(F)C(F)(F)C(F)(F)C(F)(F)F)OC`: “inactive”.
In the case of `CCCCCCCCCc1ccc(OCCO)cc1`, the AC50 is 22.9 µM (active).
Take `FC(F)(F)C(F)(F)C(F)(F)C(F)(F)C(F)(F)C(F)(F)C(F)(F)CCI`: the result was inactive.
For the compound `C[Si](C)O[Si](C)C`, the compound was called inactive.
On the same count and under the same terms, for `Cc1cnccn1` the value was “inactive”.
As for `NCC(F)(F)C(F)(F)C(F)(F)C(F)(F)C(F)(F)C(F)(F)C(F)(F)C(F)(F)F`, the compound was classed as inactive.
For the compound `OCC(F)(F)C(F)(F)C(F)(F)CO`, the outcome was inactive.
Same read-out and setting: the same measure for `CN(C)C(C)(C)CO`: “inactive”; for `Nc1cc([N+](=O)[O-])cc(Cl)c1O`: “inactive”.
The same measure, in the same setting: for `CCCCCCCCCCCCC[N+](C)(C)Cc1ccccc1` the value was “inactive”; for `OCCCc1cccnc1`, “inactive”; for `O=C(Cl)C(F)(F)C(F)(F)C(F)(F)C(F)(F)C(F)(F)C(F)(F)C(F)(F)F`, “inactive”.
The same measure, in the same setting: the same measure for `Cc1cc(C)c(O)c(C(C)(C)C)c1`: “inactive”; for `CCC(=O)OC(C)c1ccccc1` (stereo unspecified): “inactive”; for `COc1ccccc1C=O`: “inactive”.
Turning to `O=c1cccc[nH]1`, the outcome was inactive.
Same read-out and setting: the same measure for `CCCCCCCCCCCC(=O)Cl`: “inactive”; for `CCN=C1C=CC(=C(c2ccc(N(CC)CC)cc2)c2ccc(N(CC)CC)cc2)c2ccccc21`: “inactive”.
Take `NC(=O)C(F)(F)C(F)(F)C(F)(F)F`: the call was inactive.
Still for that read-out and setting: for `CC(C)CC=C(C=O)c1ccccc1` the value was “inactive”.
Same read-out and setting: for `OCC(F)(F)C(F)(F)C(F)(F)C(F)(F)C(F)(F)C(F)(F)C(F)(F)C(F)(F)CO` the value was “inactive”.
The same measure, in the same setting: the same measure for `F[Si-2](F)(F)(F)(F)F`: “inactive”.
In the case of `NC(=O)C(F)(F)C(F)(F)C(F)(F)C(F)F`, the compound was classed as inactive.
Same read-out and setting: the same measure for `O=C(O)C(F)(F)OC(F)(F)C(F)(F)OC(F)(F)C(F)(F)OC(F)(F)F`: “inactive”; for `CCCCC(CC)COC(=O)c1ccc(N(C)C)cc1` (stereo unspecified): “inactive”.
Still for that read-out and setting: the same measure for `CCCCCCCCCCCCCC[P+](CCCC)(CCCC)CCCC`: “inactive”; for `C=CCOC(=O)CC(C)C`: “inactive”; for `O=C=Nc1cccc2c(N=C=O)cccc12`: “inactive”.
Still for that read-out and setting: for `CC(O)C#CC(C)O` (stereo unspecified) the value was “inactive”; for `CCOCN(C(=O)CS(=O)(=O)O)c1c(C)cccc1CC`, “inactive”.

Usually AC50 stands for the concentration giving half of the maximal activity seen.
